Screening results as filed in PubChem BioAssay.
Shown are actives, neighbours in structure and some others; about 7.6% of the full set was active somewhere.
RORg inh: qHTS for inhibitors of ROR gamma transcriptional activity | AID 2551, 2010 | Nuclear receptor ROR-gamma (Mus musculus), P51450 | Potency, µM (top dose mostly 53.6 µM), for inactives: top-dose activity change, negative = inhibition, hits mostly inhibitors | Drosophila S2 Gal4-RORgamma UAS-luciferase reporter, 20 h | 5.4% of 310,000 active; also: potency is read from the fitted curve at half-maximal effect; % is scaled to controls: 0 for no effect and ±100 for the full control effect; nearly all actives have a fitted effect of over 60% in size
Target sequence (P51450 whole entry, looked up, the tested form may be a part): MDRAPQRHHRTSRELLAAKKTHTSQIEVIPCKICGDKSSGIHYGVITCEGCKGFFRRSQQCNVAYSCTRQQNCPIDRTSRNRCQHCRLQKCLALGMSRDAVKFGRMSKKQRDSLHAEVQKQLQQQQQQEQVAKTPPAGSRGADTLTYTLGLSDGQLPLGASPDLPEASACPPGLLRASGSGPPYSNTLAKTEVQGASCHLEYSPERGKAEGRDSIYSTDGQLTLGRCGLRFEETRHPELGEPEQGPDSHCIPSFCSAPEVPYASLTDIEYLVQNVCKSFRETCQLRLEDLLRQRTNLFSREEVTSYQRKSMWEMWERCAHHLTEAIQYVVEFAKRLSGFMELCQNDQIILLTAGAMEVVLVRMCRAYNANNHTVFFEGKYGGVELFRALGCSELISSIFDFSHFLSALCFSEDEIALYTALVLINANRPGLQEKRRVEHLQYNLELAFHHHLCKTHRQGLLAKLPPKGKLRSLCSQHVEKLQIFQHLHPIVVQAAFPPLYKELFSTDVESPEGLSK
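Stable Schneider cell line, Gal4 DNA-binding domain fused to ROR gamma, UAS-luciferase. Cmpd 1 hr RT → CuSO4 700 uM final → 20 hr RT → luciferase reagent 10 min → luminescence.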
ELG1 repair inh: qHTS screen for small molecules that inhibit ELG1-dependent DNA repair in human embryonic kidney (HEK293T) cells expressing luciferase-tagged ELG1. AID 504467, 2011. Potency, µM (series often up to 46.1 µM), for the others: at the top dose activity change, negative = inhibition, most hits filed as inhibitors. HEK293T ELG1-luciferase reporter, luminescence, 16 h; DNA damage induced by 5-fluorouridine. 2.3% of 330,000 active; also: potency is read from the fitted curve at half-maximal effect; % is scaled to controls: 0 for no effect and ±100 for the full control effect; nearly all actives have a fitted effect of over 55% in size
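Quantitative HTS, concentration-response format. 2,000 cells/well co-treated with 5-fluorouridine and compound, 16 hr in 5% CO2 at 37 °C; ONE-Glo luminescence read after 30 min.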
Giardia killer: Small Molecules that selectively kill Giardia lamblia: qHTS; Giardia lamblia trophozoite viability; activity change, % at 7.66 µM, hits read low; 0.15% of 340,000 active; AID 540267, 2011; in the data active = activity change below about -80%; inconclusive = between about -30% and that limit;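 also: parasites exposed to compound for two days anaerobically before the ATP read; % is scaled to controls: 0 for no effect and ±100 for the full control effect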
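Giardia lamblia trophozoites (100 cells/well) were incubated with compounds for 48 h at 37 deg C under anaerobic conditions. Viability was read as ATP content by one-step luminescence after 15-30 min at room temperature.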
VP16 counter: VP16 counterscreen qHTS for inhibitors of ROR gamma transcriptional activity; Drosophila S2 Gal4-VP16 UAS-luciferase, luminescence, 20 h; Potency, µM (top dose mostly 53.6 µM), inactives show top-dose activity, negative = inhibition, usual class: inhibitors; 3.5% of 310,000 active; AID 2546, 2010;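 also: Gal4-VP16 expression switched on by copper sulfate through the metallothionein promoter; potency is read from the fitted curve at half-maximal effect; % is scaled to controls: 0 for no effect and ±100 for the full control effect; nearly all actives have a fitted effect of over 50% in size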
p53 reactivation: qHTS assay for re-activators of p53 using a Luc reporter; 0.063% of 320,000 active; H1299 p53-A138V BP100-luciferase reporter, luminescence, 24 h; Potency, µM (top dose mostly 92.2 µM), for the others: top-dose activity change, positive = activation, most hits filed as activators; AID 504706, 2011; also: potency is read from the fitted curve at half-maximal effect; % of control where 0% means no effect; nearly all actives have a fitted effect of over 45% in size
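p53-null H1299 cells stably carrying temperature-sensitive p53-A138V and a BP100-luciferase reporter were pinned with compounds (4-point, 1:5 series) and held 24 hrs at 37 deg C. Luminescence was read 10 min after detection reagent.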
BRCA1 expr act: qHTS Assay to Identify Small Molecule Activators of BRCA1 Expression. Potency, µM (series often up to 46.1 µM), without a hit: at the highest dose activation, most hits filed as activators. 1.1% of 380,000 active. MCF7-BRCA1-FFLuc reporter, luminescence, 48 h; response scale: scaled: vehicle 0%, 10 µM genistein 100%. AID 624202, 2012; also: potency is read from the fitted curve at half-maximal effect; nearly all actives have a fitted effect of over 80% in size
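Cells: MCF7-BRCA1-FFLuc, 2000/well. Exposure: 48 h, 37 °C, 5% CO2. Read: luminescence, 15 min post-substrate. Controls: genistein 10 microM (maximal activation), DMSO (neutral).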
* hit, by the source's call; ? = inconclusive; nt = no result given; [ ] = dose if it differs, or a comment. Unless noted, calls follow the shape of the dose curve; as a rule, active = well fitted curve in the direction sought with a large enough effect; inconclusive = small, poorly fitted or top-dose-only effect, or another doubt; inactive = no such curve, though single readings can be large; an effect the other way counts as inactive or inconclusive.

SMILES	RORg inh	ELG1 repair inh	Giardia killer	VP16 counter	p53 reactivation	BRCA1 expr act
O=C(c1cc(-c2ccc(Cl)c(Cl)c2)on1)N1CCCCC1	16.1%	?	-20.3	2.4%	?	3.98µM*
CCN(C(=O)COC(=O)c1ccc2c(c1)OCO2)c1ccccc1	nt	-1.2%	-17.3	nt	-4.2%	3.6%
COc1ccc(OC)c(CNCc2ccc3c(c2)OCO3)c1	10.6%	-12.1%	-11.7	-5.3%	-2.9%	-26.3%
O=c1c2ccccc2nc2c3ccccc3cnn12	-15.1%	?	-0.4	12.4%	6.8%	7.94µM*
COc1ccc(O)c(/C=N/NC(=O)CSc2nnc(C)n2-c2ccccc2)c1	7.94µM*	?	-6.3	-29.4%	-2.1%	-67.0%
O=C(CN1CCCC1c1cccs1)Nc1cccc(S(=O)(=O)N2CCCC2)c1 (configuration not stated)	nt	?	-6.7	nt	-4.4%	-30.0%
COc1ccc(N2CCN(C(=O)CSc3nnnn3-c3ccc4c(c3)OCCO4)CC2)cc1	?	23.1µM*	8.6	?	-6.2%	-34.8%
COc1ccc(N2CCN(C(=S)Nc3cc(C)ccc3C)CC2)cc1	2µM*	4.3%	-5.8	-18.1%	0.3%	-10.9%
C=C(C)COc1ccc(-c2n[nH]c(C)c2-c2ccc(Br)cc2)c(O)c1	3.16µM*	?	6.3	4.47µM*	-10.4%	-94.8%
Cn1c(NC(=O)C[n+]2cc(-c3ccc(F)cc3)n3c2CCC3)cc(=O)n(C)c1=O	0.0%	-10.1%	8.6	3.2%	-8.0%	3.1%
CNc1c(N=Cc2cccnc2)c(=O)n(C)c(=O)n1C	0.9%	12.3%	2.1	-18.5%	-5.7%	-33.9%
Cc1onc(-c2ccccc2)c1C(=O)OCC(=O)Nc1cccc(Cl)c1	nt	13µM*	-12.0	nt	8.7%	-19.7%
CCOC(=O)c1nnc2cc(-c3ccc(Br)cc3)nn2c1C	10.0%	?	-0.5	24.3%	10.3%	26.7%
COc1ccc(S(=O)(=O)N2CCOCC2)cc1Cl	3.8%	2.0%	-5.5	6.8%	-1.1%	0.8%
Cc1ccc2c(c1)c1n[nH]c(=S)nc1n2CCc1ccccc1	3.98µM*	?	6.2	?	-0.3%	-22.7%
Cc1ccc(C(=O)NC(=S)Nc2ccc(Oc3ccc(Cl)cc3)cc2)cc1	0.891µM*	-2.8%	23.0	?	2.0%	-19.1%
Cc1c(C(=O)Nc2nonc2-c2ccc(F)cc2)oc2ccc(F)cc12	8.91µM*	?	-6.2	?	19.1%	-25.0%
CCc1ccc(N(CC(=O)NC2CC2)S(=O)(=O)c2ccc(C)cc2)cc1	-19.4%	14.3%	16.4	10.7%	-4.9%	0.6%
Cn1c(N2CCN(C(=O)Nc3ccc(F)cc3)CC2)nc2ccccc21	-1.5%	?	20.7	-1.0%	-10.3%	6.6%
Cc1c(Cl)cccc1NC(=O)NCc1ccccn1	34.2%	12.1%	-9.8	5.5%	?	25.5%
Cn1ncc(Br)c1C(=O)NC1CCCCC1	-5.5%	-11.4%	8.1	6.2%	-2.6%	5.9%
CCN(CC)CCNC(=O)c1ccc(Cl)c(S(=O)(=O)Nc2ccc(Cl)cc2)c1	?	2.8%	?	20µM*	-1.7%	0.2%
O=C(Oc1ccccc1)N1CCC2(CCCN(c3ccccn3)C2)CC1	-28.4%	nt	nt	-3.6%	nt	nt
O=C(CCC(=O)Nc1ccccc1Cl)NNS(=O)(=O)c1ccc(Cl)cc1	-5.9%	-2.4%	2.7	-2.9%	-2.8%	-12.1%
O=C(c1ccc(CNS(=O)(=O)c2ccccc2)cc1)N1CCN(c2ccccn2)CC1	28.5%	16.6%	-4.8	1.3%	-10.1%	-19.1%
SMILES	RORg inh	ELG1 repair inh	Giardia killer	VP16 counter	p53 reactivation	BRCA1 expr act
COCCNC(=O)CSc1nc2ccc(N3CCOCC3)cc2c(=O)n1CCc1ccccc1	3.55µM*	-27.6%	16.5	?	-4.8%	-3.5%
CC1CC(C)(C)NC(=S)N1CCCC(=O)N1CCN(c2ccc(F)cc2)CC1 (configuration not stated)	10µM*	-13.2%	-9.9	-94.6%	-7.3%	-12.3%
O=C(Nc1ccc(F)cc1F)c1cccc(C(=O)Nc2ccc(F)cc2F)n1	?	16.4µM*	17.5	?	?	-38.3%
COc1cc(O)c(C(CC(=O)N2CCCC2)c2cc(OC)c(OC)c(OC)c2)c(OC)c1 (configuration not stated)	10.9%	-0.2%	1.5	15.8%	0.7%	-1.7%
Cc1cc(-c2ccccc2)cc(=O)[nH]1	nt	nt	17.2	nt	nt	-8.7%
CCC(C)(C)NC(=O)C(c1ccc(C)cc1)N(Cc1cccnc1)C(=O)c1csnn1 (configuration not stated)	?	-4.6%	4.8	0.6%	-2.6%	-52.4%
COc1ccc(NC(=O)Cn2c(=O)n(CCc3ccccc3)c(=O)c3ccccc32)cc1	nt	nt	nt	nt	nt	-28.3%
CCOC(=O)/C(=C\C=C1/Sc2cc(OCC)c(OCC)cc2N1CC)C(C)=O	39.9%	16.4µM*	2.9	-7.1%	-6.5%	-40.3%
CC(C)Nc1nnc(SCC(=O)Nc2ccc3c(c2)C(=O)c2ccccc2C3=O)s1	-44.9%	?	0.6	-8.8%	?	?
O=C(CNC(=O)c1ccccc1)N/N=C/c1cccs1	1.8%	-13.1%	-5.6	3.1%	-0.1%	43.0%
O=C(c1ccncc1)N1CCc2ccccc2C1	9.1%	22.5%	0.2	-0.1%	3.7%	-20.5%
O=[N+]([O-])c1ccc(CSc2nnc(Cc3ccccc3)n2-c2ccc(F)cc2)cc1	?	?	29.1	10µM*	-1.4%	-30.6%
C=C(C)Cn1cnc2c(oc3nc4c(cc32)CCCC4)c1=O	-23.7%	?	-3.6	0.5%	13.5%	5.62µM*
CC(Sc1nnc(-c2ccccc2F)n1C1CC1)C(=O)N1CCCC1 (configuration not stated)	nt	?	14.8	nt	-4.8%	3.8%
CCc1ccc(NC2=NCC(c3ccccc3)S2)cc1 (configuration not stated)	8.91µM*	?	-12.9	?	8.0%	11.2µM*
CCOC(=O)c1cc(CC)sc1N1C(=O)CC(Sc2ccccc2C(=O)O)C1=O (configuration not stated)	?	15.7%	-10.7	?	22.7%	-3.6%
CC(SC1=NCCS1)C(=O)Nc1nnc(-c2ccc(F)cc2)s1 (configuration not stated)	7.94µM*	?	-9.1	?	?	?
O=C(N/N=C/c1cc([N+](=O)[O-])ccc1O)C1CC1	1.78µM*	18.3µM*	-22.8	7.94µM*	0.0%	-41.3%
CC1CCN(C(=O)COC(=O)c2ccc3c(c2)OCO3)CC1	-11.3%	?	-21.4	-12.9%	13.0%	2.51µM*
S=C1NC[C@H](Cc2ccccc2)N1CCc1cccc2ccccc12	1µM*	?	-14.4	5.62µM*	-3.0%	1.8%
Cn1c(SCc2ccccc2)nnc1-c1c[nH]c2ccccc12	62.7%	?	4.2	?	7.1%	11.2µM*
